# Hits are enriched below; roughly 3.7% of the tested compounds scored in any of these assays.
# FEN1 inhibitor: human FEN1 inhibition; Potency, µM (series often up to 114 µM), hits mostly inhibitors; AID 588795; Recombinant FEN1 flap cleavage, fluorescence, 15 min; 0.35% of 390,000 active; P39748; also: nearly all actives have a fitted effect of over 65% in size
#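 Reaction started by adding substrate (50 nM final) to 10 nM enzyme after 15 min room-temperature compound preincubation. Reads at 0 and 15 min, with data normalized and fitted to a four-parameter Hill equation.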
# PLK1 PBD inh: blocks phosphopeptide binding to human PLK1 polo-box domain | Plk1 PBD binding of FITC phosphopeptide, fluorescence polarization | Potency, µM, actives largely listed as inhibitors | 2.8% of 360,000 active; also: series mostly up to about 57 µM; nearly all actives have a fitted effect of over 65% in size
# TCR activator: T cell receptor activation; 330,000 tested, under 10 active; Potency, µM (doses to about 9.22 µM), hits mostly activators; primary human leukocytes, anti-CD3, IL-2 HTRF, 48 h; AID 504894
#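 TCR engagement came from a-CD3 beads alone, with compounds added to primary human leukocytes for 48 hr. Secreted IL-2 bridged europium cryptate- and d2-labelled anti-IL-2 antibodies, giving FRET emission at 665nm after 320nm excitation.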
# VDR inhibitor: inhibitors of human vitamin D receptor; VDR-SRC2-3 peptide fluorescence polarization, 2 h; Potency, µM, hits mostly inhibitors; 0.93% of 400,000 active; AID 504847
#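 Reagent solutions, kept cold and dark, are dispensed first; compounds are then pinned in at 23 nl, plates briefly spun, and incubated 2 h at ambient temperature. Inhibition of VDR–SRC2-3 peptide binding is read by fluorescence polarization.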
# WRN inhibitor: inhibitors of human WRN helicase; Q14191; WRN helicase unwinding, fluorescent forked duplex, kinetic; Potency, µM (top dose mostly 114 µM), hits mostly inhibitors; 0.46% of 360,000 active; also: nearly all actives have a fitted effect of over 55% in size
#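 Screening of the MLSMR collection measured strand separation of a quenched forked DNA duplex (100 nM) by 20 nM WRN with 2 mM ATP, all final. Compounds were preincubated with enzyme 15 min at room temperature.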
# PI5P4K alpha inh: inhibitors of human PI5P4K alpha. 1.2% of 330,000 active. max response, %. P48426. PI5P4Kalpha enzyme, ADP-Glo luminescence, 60 min; stronger effect = lower value; active = max response of -50% or lower; inconclusive = between -30% and -50%; inactive = -30% or higher; also: value at the top dose of about 77 µM
# Target sequence (P48426 whole entry, looked up): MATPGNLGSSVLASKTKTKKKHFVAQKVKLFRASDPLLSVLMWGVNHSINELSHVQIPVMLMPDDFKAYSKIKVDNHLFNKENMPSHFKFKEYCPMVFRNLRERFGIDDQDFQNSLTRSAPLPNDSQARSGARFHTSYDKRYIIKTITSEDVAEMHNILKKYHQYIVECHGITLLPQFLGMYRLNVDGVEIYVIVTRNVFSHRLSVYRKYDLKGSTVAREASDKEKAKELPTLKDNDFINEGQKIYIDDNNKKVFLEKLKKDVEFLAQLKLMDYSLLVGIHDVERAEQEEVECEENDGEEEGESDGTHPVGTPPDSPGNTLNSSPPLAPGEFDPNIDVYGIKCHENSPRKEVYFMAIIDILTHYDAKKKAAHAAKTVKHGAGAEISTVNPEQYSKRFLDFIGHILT
#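 Reactions run in 0.038 M HEPES pH 7.4, 0.28 mM EGTA, 0.1% CHAPS and 5% DMSO, with PI5P4Kalpha, substrate, compound and 5 microM ATP final, one hour at room temperature. Readout is ADP-Glo luminescence.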
# A number is an active result; 0 = inactive; ? = inconclusive; - = no result given; ! = not confirmed by another sample; [ ] = dose if it differs, or a comment. Unless noted, calls follow the shape of the dose curve; as a rule, active = well fitted curve in the direction sought with a large enough effect; inconclusive = small, poorly fitted or top-dose-only effect, or another doubt; inactive = no such curve, though single readings can be large; an effect the other way counts as inactive or inconclusive.
SMILES,FEN1 inhibitor,PLK1 PBD inh,TCR activator,VDR inhibitor,WRN inhibitor,PI5P4K alpha inh
COc1ccccc1CN1CCNC(=O)C1CC(=O)NCCOc1cccnc1 (centres undefined),0,0,-,0,0,0
Cc1ccsc1/C=N/N1CCN(c2ccccc2)CC1,0,0,-,0,0,-
CCc1cc(=O)oc2c(CN3CCCC3)c(O)c(Cl)cc12,0,0,0,0,0,-
Cc1ccc2[nH]c(=S)cc(C)c2c1,0,6µM,0,0,0,0
O=C(O)c1cc(-c2ccco2)nc2ccc(Br)cc12,13µM!,4.2µM!,0,20µM!,10µM!,-87!
Cc1cccc(C)c1NC(=O)C1CCCN1S(=O)(=O)c1ccc(-c2ccc(=O)[nH]n2)s1 (centres undefined),0,12µM,0,?,0,?
O=[N+]([O-])c1cccc2[nH]cnc12,0,-,-,-,-,-
CC(C)N(Cc1ccccc1)C(C)C (tested in a mixture with another compound),-,-,-,0,-,-
CC(C)c1ccc(NC(=O)C2CCCN2S(=O)(=O)c2ccc3nc(-c4ccccc4)[nH]c3c2)cc1 (centres undefined),?,-,-,0,-,-
O=C1c2ccccc2C(=O)c2[nH]c(=O)[nH]c21,?,0,0,0,0[11.6 µM],-69.2
O=c1oc2ccc3ccccc3c2cc1-c1nc2c(s1)CCc1ccccc1-2,0,-,-,0,-,-
CCc1ccc(Nc2n[n+](C)c(-c3ccncc3)s2)cc1,0,?,0,79µM,0,?
CCNc1nc(NC(C)C)nc(Oc2ccc(/C=N/O)cc2)n1,0,4.7µM,0,0,0,0
C=C(C)CNC(=S)Nc1sc2c(c1C(=O)OCC)CC(C)(C)OC2,0,19µM,0,?,0,0
Cc1cc2oc(=O)cc(CN3CCCC3)c2cc1Cl,-,0,-,-,0,0
O=C(CCN1CCOCC1)c1ccccc1,0,?,0,0,0,-
O=C(NNc1ccccc1)Nc1cc(Cl)ccc1Cl,0,0,0,40µM,0,0
O=C(O)c1cc(-c2ccc(-c3ccc(F)cc3)o2)nc2ccccc12,0,15µM,0,?,0,?
Cc1ccccc1OCC(O)Cn1c(SC(C)C)nc2c1c(=O)[nH]c(=O)n2C (centres undefined),0,29.9µM,0,?,0,-
Cc1nc(Nc2nc(CSc3nc4ccccc4[nH]3)cc(=O)[nH]2)nc2ccccc12,0,0,0,0,0,0
N/C(=N\OC(=O)Cc1cccs1)c1ccccc1,0,0,0,0,0,-61
O=C(Nc1cc(C(F)(F)F)ccc1N1CCOCC1)c1ccccc1,0,0,0,0,0,-
O=C(N/N=C/c1cccc(C(F)(F)F)c1)c1cc2c(s1)-c1ccccc1CC2,0,0,0,0,0,0
CCCCC(=O)Nc1ccc(C2C(=O)c3ccccc3C2=O)cc1,0,0,0,0,0,0
O=C1OC2(c3ccc(O)cc3Oc3cc(O)ccc32)c2ccccc21,-,-,-,0,-,-
SMILES,FEN1 inhibitor,PLK1 PBD inh,TCR activator,VDR inhibitor,WRN inhibitor,PI5P4K alpha inh
COc1cccc(C(=O)Nc2cc(-c3cn4cccnc4n3)ccc2C)c1OC,0,-,-,0,-,-
CCOc1ccc2nc(NC(=S)N(C)C)sc2c1,0,18.9µM,0,0,0,0
O=C(C[n+]1cccc(Br)c1)c1ccc2ccccc2c1,0,-,-,-,-,-
CN(C)C(=O)CCc1ccc2c3c([nH]c2c1)[C@]1(CCc2ccccc2)[C@@H](C(=O)N2CCCCC2)C[C@H](CC(=O)NCc2ccco2)C(=O)N1CC3,0,0,0,0,0,0
O=C(N/N=C\c1ccccc1OCc1ccccc1)c1ccco1,0,0,0,0,0,0
CN(Cc1ccco1)c1ncnc2ccc(-c3ccccc3C(F)(F)F)cc12,-,-,-,32µM,-,-
COC(=O)[C@@]1(Cc2ccc(F)cc2)[C@H]2c3cc(C(=O)N(C)C)n(CCc4ccccn4)c3C[C@H]2CN1C(=O)c1ccccc1,0,0,0,0,0,0
COc1ccc2o/c(=N\O)c(C(=O)Nc3ccccc3OC)cc2c1,0,0,0,0,0,0
Cc1ccc(S(=O)(=O)Nc2ccccc2-c2ccccc2)cc1,0,0,0,0,0,-
CCOC(=O)C1CCCN(CCC(=O)Nc2cccc(Cl)c2C)C1 (centres undefined),0,0,0,0,0,0
Cc1cc(Cl)ccc1Oc1ccc(C(N)=O)cc1[N+](=O)[O-],0,0,0,0,0,0
Cc1ccc2c(c1C)-c1c(ccc(C)c1C)C(=O)C2=O,?,19µM,0,?,0,0
CC(C)(C)n1ncc2c(=O)n(Cc3cccc(-c4cccs4)c3)cnc21,0,-,-,-,-,-
Cn1c(SCCOc2ccccc2)nnc1-c1ccc(NC(=O)CCc2ccccc2)cc1,0,-,-,-,-,-
COc1cc(Br)c(CC(=O)NO)cc1OC,0,-,-,-,-,-
c1ccc(Nc2nc(-c3ccc4c(c3)OCO4)nc3ccccc23)cc1,-,-,-,0,-,-
Cc1ccc2c(c1)c1n[nH]c(=S)nc1n2CCc1ccccc1,0,?,0,?,0,0
CN(C)c1ccc(CN(Cc2ccco2)C(=O)c2ccco2)cc1,0,24µM,0,0,0,0
CCCCn1c(N)c(Br)c(=O)[nH]c1=O,0,0,0,0,0,0
O=C(NN1CCOCC1)c1cn(-c2ccccc2)nc1-c1cccs1,0,23.8µM,0,0,0,0
CC[C@]12c3[nH]c4cc(CCC(=O)N(C)C)ccc4c3CCN1C(=O)[C@@H](CC(=O)NCCCOC)C[C@@H]2C(=O)N1CCN(C(=O)C2CC2)CC1,0,21.2µM,0,?,0,?
CCOC(=O)c1c(NC(=O)c2ccccc2C)sc2c1CC(C)(C)OC2,0,21µM,0,0,0,0
CCCNC(=O)c1ccc(N2CC3CC(C2)c2cccc(=O)n2C3)c(NC(=O)Nc2ccc(CC)cc2)c1 (centres undefined),0,0,0,0,0,0
O=C(/C=C/c1ccccc1)c1cc(Br)ccc(=O)c1O,?,27µM,0,22µM,?,0
Cc1nn(C)cc1/C=C1\SC(=S)NC1=O,0,0,0,0,0,-82
O=C(c1ccncc1)N1N=C(c2ccc(Br)cc2)CC1c1ccccc1O (centres undefined),0,0,0,0,0,0
COc1cc2c(c(OC)c1OC)-c1c(cc(OC)c(OC)c1OC)CC(C)C(C)C2 (centres undefined),-,-,-,0,-,-
Cc1ccc(-n2ncc3c(NC4CCCCC4)ncnc32)cc1Cl,0,-,-,0,-,-
Cn1c2ccccc2c(=O)c2ccc(C#CC3(N)CCCCC3)cc21,22µM,0,0,0,0,0
